SW480 rerep = induces DNA re-replication in SW480 colon adenocarcinoma cells. SW480 DNA re-replication, Hoechst DNA content imaging, 48 h. Potency, µM (highest dose often 46.1 µM), inactives show at the highest dose re-replication activation, hits mostly activators. 340,000 compounds, 1.8% hits; further: potency means the concentration at half of the fitted maximal effect; % of control where 0% means no effect; nearly all actives have a fitted effect of over 55% in size
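Hoechst fluorescence of nuclei (405 nm excitation, 500-530 nm emission) measured by plate-scanning imager after 48 hr compound exposure at 37 C; re-replication scored as increased number of nuclei with elevated intensity.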
DRD3 antagonist = blocks the human D3 dopamine receptor; P35462; D3R cells, DiscoveRx beta-arrestin luminescence, antagonist mode; active compounds read low; max response, negative = inhibition, %; 360,000 compounds, 2.5% hits; in the data active means max response below about -50%; inconclusive means no clear call, values can overlap the other calls; further: on the % scale 0 is the no-effect control and ±100 the full control effect
Target sequence (P35462 whole entry, looked up): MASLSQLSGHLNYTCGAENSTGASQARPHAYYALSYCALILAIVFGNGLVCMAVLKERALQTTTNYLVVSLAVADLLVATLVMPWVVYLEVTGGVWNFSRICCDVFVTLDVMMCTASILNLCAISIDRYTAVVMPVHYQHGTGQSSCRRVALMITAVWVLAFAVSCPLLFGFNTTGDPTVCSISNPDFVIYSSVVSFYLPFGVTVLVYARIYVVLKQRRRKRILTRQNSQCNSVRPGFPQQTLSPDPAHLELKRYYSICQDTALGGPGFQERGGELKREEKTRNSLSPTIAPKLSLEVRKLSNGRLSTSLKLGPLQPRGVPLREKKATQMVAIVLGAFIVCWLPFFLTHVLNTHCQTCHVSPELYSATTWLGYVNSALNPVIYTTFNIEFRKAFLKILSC
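Cells expressing the human receptor were seeded at 1500 cells/well, incubated overnight at 37 degrees C in 5% CO2, then exposed to library compounds with dopamine controls for 90 minutes at 37 degrees C before luminescent detection.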
KB-V1 cytotox = kills drug-selected multidrug resistant KB-V1 cells | Potency, µM (titrated, usually from 46.1 µM), hits mostly cytotoxic | AID 1347076 | 400,000 compounds, 3.4% hits | KB-V1 MDR cells viability, CellTiter-Glo, 72 h; further: potency means the concentration at half of the fitted maximal effect; on the % scale 0 is the no-effect control and ±100 the full control effect; nearly all actives have a fitted effect of over 60% in size
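Cells of the MDR subline KB-V1 are plated, dosed with compound at multiple concentrations, and incubated 72 h at 37 degrees C; CellTiter-Glo is then added and luminescence read after 10 min.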
MCF10A rerep = inducers of DNA re-replication in MCF 10A breast cells; 350,000 compounds, 2.9% hits; Potency, µM (series often up to 46.1 µM), for inactives: at the top dose activity, positive = re-replication, hits mostly activators; MCF 10A DNA re-replication, Hoechst nuclear intensity, 48 h; AID 624296; further: potency means the concentration at half of the fitted maximal effect; % of control where 0% means no effect; nearly all actives have a fitted effect of over 50% in size
KB-3-1 tox = kills parental KB-3-1 adenocarcinoma cells; KB-3-1 viability, CellTiter-Glo ATP luminescence, 72 h; Potency, µM (highest dose often 46.1 µM), actives largely listed as cytotoxic; 400,000 compounds, 1.4% hits; further: potency means the concentration at half of the fitted maximal effect; on the % scale 0 is the no-effect control and ±100 the full control effect; nearly all actives have a fitted effect of over 60% in size
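Here the drug-naive KB-3-1 line serves as comparator for MDR sub-line selectivity; cells received compound titrations, 72 h at 37 °C, then CellTiter-Glo readout.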
DRD3 agonist = activates the human D3 dopamine receptor; P35462; 410,000 compounds, 0.58% hits; AID 652048; D3R DiscoveRx beta-arrestin cells, luminescence, 90 min; max activation, %; in the data active means max activation above about 30%; further: 0% is about no effect
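Cells at 1500/well, incubated overnight, then treated with pinned compounds (dopamine as control) for 90 min at 37 degrees C. DiscoveRx reagent added for 30 - 60 minutes at room temperature; luminescence read.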
Active calls of the source: *; i = inactive; ? = inconclusive; . = no result given; [ ] = remark or other dose. An excerpt weighted towards active compounds, which were near 8.9% of everything screened. Unless noted, the call rests on the fitted dose curve; in most records, active means well fitted curve in the direction sought with a large enough effect; inconclusive means small, poorly fitted or top-dose-only effect, or another doubt; inactive means no such curve, though single readings can be large; an effect the other way counts as inactive or inconclusive.

SMILES	SW480 rerep	DRD3 antagonist	KB-V1 cytotox	MCF10A rerep	KB-3-1 tox	DRD3 agonist
Cn1ccsc1=NC(=O)c1ccc(Cl)c([N+](=O)[O-])c1	-3%	9	i	2%	i	2
COc1ccc2[nH]c(=O)c(-c3noc(-c4ccccc4)n3)cc2c1	-5%[9.22 µM]	41	i	-2%	i	5
CNS(=O)(=O)c1cn(CC(=O)N2CCN(c3cccc(Cl)c3)CC2)cc1S(=O)(=O)NC	.	.	i	.	i	-3
CCOc1ccccc1NC(=O)c1ccc(S(=O)(=O)N(C)c2ccccc2)cc1	?	8	?	29%	i	-2
Cc1ccc(S(=O)(=O)N2C(=O)c3cccc4cccc2c34)cc1	?	8	i	9.2µM*	?	1
CN(C)C(CNc1ccc(C(F)(F)F)cc1[N+](=O)[O-])c1ccccc1 (configuration not stated)	-1%	?	?	?	i	-13
Cc1cc2nc(-c3ccc(Br)cc3)cc(C(F)(F)F)n2n1	.	.	?	.	i	-1
COc1ccc(NC(=O)CCc2c(C)nn(-c3ccc(N4CCCC4)nn3)c2C)cc1Cl	.	.	.	.	.	-4
CSc1ccc(CN(C)C(=O)CNC(=O)CNS(=O)(=O)c2ccc(C)c(C)c2)cc1	-22%	-10	i	4%	i	1
CC(NC(=O)C(=O)Nc1c2c(nn1-c1ccc(F)cc1)CSC2)c1ccccc1 (configuration not stated)	.	.	i	.	i	4
Cc1ccc(S(=O)(=O)Oc2cccc(/C=N/n3cnnc3)c2)cc1	?	11	18µM*	?	?	0
CCCC(C(=O)NC(C)(C)C)N(Cc1ccccc1Cl)C(=O)c1snc(C(N)=O)c1N (configuration not stated)	?	-5	?	13µM*	i	-7
O=C(CN1C(=O)CSc2ccc(S(=O)(=O)N3CCCC3)cc21)NCc1ccc(F)cc1Cl	.	.	i	.	i	4
COc1cc(N(C)C)ccc1/C=C1\C=Cc2ccccc21	.	.	i	.	i	.
COC(=O)c1ccc(NC(=O)c2nc(SCc3ccccc3F)ncc2Cl)cc1	.	.	i	.	i	.
NC(=O)NS(=O)(=O)c1ccc(N)cc1	4%	.	.	9%	.	4
COCC(C)NC(=O)c1noc2c1CCc1cc(OC)ccc1-2 (configuration not stated)	1%	-3	16µM*	?	i	8
C=CCNc1nc(NCc2ccccc2)c(C#N)c2c1CN(C)CC2	15%	-66*	?	?	?	-6
Cc1ccc(NC(=O)CN2C(=O)CSc3ccc(S(=O)(=O)N4CCCC4)cc32)cc1F	.	.	.	.	.	0
Cc1cc(C(=O)CSc2nc3ccc(Cl)cc3[nH]2)c(C)n1Cc1ccco1	-6%	11	21µM*	?	i	3
COc1ccc(C(=O)Oc2cccc3cccnc23)cc1[N+](=O)[O-]	?	?	i	?	i	-21
O=C(NCCCN1CCN(c2cccc(Cl)c2)CC1)c1nc(-c2ccncc2)no1	-1%	-64*	4.1µM*	21%	i	3
S=C(NCc1ccco1)Nc1ccc(Cl)cc1	5%	1	i	0%	i	1
CN(CCOCCOc1ccc(F)cc1)Cc1ccccc1	?	-89*	i	-1%	i	-20
O=C(NC(=S)Nc1cccc(C(F)(F)F)c1)c1csnn1	6.5µM*	-3	i	29%	i	1
SMILES	SW480 rerep	DRD3 antagonist	KB-V1 cytotox	MCF10A rerep	KB-3-1 tox	DRD3 agonist
O=c1c2ccccc2nnn1CSc1ccccc1	1%	11	i	0%	i	6
O=C(c1ccco1)N1CCN(c2nc3ccccc3n3nnnc23)CC1	-1%	17	i	1%	i	4
Cc1nnsc1C(=O)Oc1ccc(C(C)C)cc1	.	.	i	.	i	-1
O=C(C=Cc1ccccn1)c1ccccc1	?	?	i	3.3µM*	?	-13
OC[C@@H]1[C@@H](c2ccc(Cl)cc2)C(c2ccccc2)=NN1c1ccccc1	23µM*	22	i	2.1µM*	i	29
CCOC(=O)c1c(-c2ccc(C)o2)csc1NC(=S)NC(=O)c1ccccc1Br	?	-29	16µM*	?	?	-26
CCN1CCN(C(=O)c2ccc3c(c2)N(Cc2ccc(Cl)cc2)C(=O)c2ccccc2S3(=O)=O)CC1	.	.	i	.	i	-14
COc1ccc(OC)c(NC(=O)N2CCC(CN3CCCCC3)CC2)c1	.	.	i	.	i	-3
CCOc1ccc(-c2cc(NC(=O)Nc3ccc(Cl)cc3)c(C(=O)OC)s2)cc1	.	.	i	.	?	-3
CN1/C(=C\C(=O)COc2ccc3c(c2)OCO3)C(C)(C)c2ccccc21	?	11	?	13µM*	?	-1
CSC1=C(C#N)C(c2ccc(Cl)cc2)C2=C(CC(C)(C)CC2=O)N1 (configuration not stated)	21%	-2	21µM*	?	?	-1
CC(C)CCNC(=O)c1ccccc1SCC(=O)NC1CCCCCCC1	0%	-2	5.8µM*	12%	i	-8
CC(C)CCNC(=O)C(=O)Nc1ccc2c(c1)N(S(=O)(=O)c1cccs1)CCC2	?	-23	?	?	5.8µM*	-11
C/C(=N\NC(=O)c1ccc(OC2CCCC2)cc1)c1ccc(O)cc1	9%	-7	?	?	3.7µM*	-2
Cc1nn(-c2ccccc2)c(Cl)c1/C=N/NC(=O)CNC(=O)c1ccccc1Cl	?	-7	i	?	i	-2
CCc1ccccc1NC(=O)Nc1cc(C(=O)NCc2ccc(C)cc2)ccc1N1CCCC1	.	.	i	.	i	1
O=C(NCc1ccccc1Cl)C1=CC=CN2CCS(=O)(=O)N=C12	9%	-21	i	10%	i	5
COc1cccc(-n2c(CN3CCN(c4ccc(C)cc4)C(C)C3)nc3ccc([N+](=O)[O-])cc3c2=O)c1 (configuration not stated)	4%	?	15µM*	21%	i	0
Cc1nc2ccn(Cc3cccs3)c(=O)c2cc1C(=O)NCc1ccc(Br)cc1	.	.	.	.	.	-5
COc1ccc(CCNc2ccc(C(CC(N)=O)NC(=O)c3ccc(Br)cc3)cc2[N+](=O)[O-])cc1 (configuration not stated)	?	-68*	i	?	i	-24
Cc1ccc(Cl)c(OCCCCN(C)Cc2ccccc2)c1	4%	-90*	21µM*	8%	i	-63
Cc1cc(CSc2nc(C)cc(=O)[nH]2)c2ncccc2c1	0%	13	?	14%	i	31*
COc1ccc(C)cc1Nc1nc2cc(Cl)c(Cl)cc2nc1-n1nc(C)cc1C	.	.	i	.	i	5

Bioassay records deposited in PubChem by National Center for Advancing Translational Sciences (NCATS).
